Reference: publication PMC4336329 (PLoS ONE, 2015)
Out of some 310,000 compounds screened, about 14,000 (4.5%) showed an effect of 50% or more. The effect is printed as a negative number. The list comes from a sample in which strong results are over-represented; it also holds similar structures and randomly drawn compounds.

Target: human ether-à-go-go-related gene (hERG) potassium channel (human, UniProt Q12809)
Assay: primary screen, population patch clamp on CHO cells stably expressing hERG; higher = less effect of the substance
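Further: peak tail current of the secondary pulse compared with the same well before compound.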

Chain of human ether-à-go-go-related gene (hERG) potassium channel (Q12809 whole entry, looked up): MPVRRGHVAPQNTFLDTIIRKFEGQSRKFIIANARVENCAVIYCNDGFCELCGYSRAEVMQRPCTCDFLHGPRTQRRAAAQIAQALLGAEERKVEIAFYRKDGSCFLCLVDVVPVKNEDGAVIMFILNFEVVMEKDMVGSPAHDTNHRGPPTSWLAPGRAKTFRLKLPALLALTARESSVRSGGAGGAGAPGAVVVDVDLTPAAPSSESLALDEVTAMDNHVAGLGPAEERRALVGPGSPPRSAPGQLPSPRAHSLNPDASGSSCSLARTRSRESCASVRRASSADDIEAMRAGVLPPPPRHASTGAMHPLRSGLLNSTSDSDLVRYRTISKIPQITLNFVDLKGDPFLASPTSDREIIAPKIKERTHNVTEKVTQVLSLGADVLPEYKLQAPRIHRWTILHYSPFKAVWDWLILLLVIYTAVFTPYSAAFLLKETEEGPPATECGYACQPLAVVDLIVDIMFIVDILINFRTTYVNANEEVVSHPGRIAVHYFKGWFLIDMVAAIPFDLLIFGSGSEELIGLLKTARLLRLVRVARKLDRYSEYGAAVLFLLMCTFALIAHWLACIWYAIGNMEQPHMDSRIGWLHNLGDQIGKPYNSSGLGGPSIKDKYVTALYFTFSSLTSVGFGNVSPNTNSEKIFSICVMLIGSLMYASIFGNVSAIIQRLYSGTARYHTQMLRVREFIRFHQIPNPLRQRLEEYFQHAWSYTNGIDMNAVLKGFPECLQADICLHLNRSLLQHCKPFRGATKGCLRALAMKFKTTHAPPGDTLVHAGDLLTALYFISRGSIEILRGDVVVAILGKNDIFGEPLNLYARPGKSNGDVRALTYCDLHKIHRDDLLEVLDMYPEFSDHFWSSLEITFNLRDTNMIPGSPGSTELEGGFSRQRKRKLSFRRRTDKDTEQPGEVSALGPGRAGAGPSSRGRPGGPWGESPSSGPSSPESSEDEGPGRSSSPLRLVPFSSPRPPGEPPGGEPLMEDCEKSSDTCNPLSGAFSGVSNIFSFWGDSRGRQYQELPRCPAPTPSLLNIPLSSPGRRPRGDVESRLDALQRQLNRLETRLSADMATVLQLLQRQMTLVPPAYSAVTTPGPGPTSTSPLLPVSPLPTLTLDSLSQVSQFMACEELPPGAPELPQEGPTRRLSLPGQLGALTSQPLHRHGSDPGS

Compared with `CCOc1ccc(NC(=S)N2CCC(c3ccc(C)cc3)C2)cc1` (centres unmarked), `Cc1ccc(C(=O)N2CCCC(CCC(=O)N3CCN(c4ccccn4)CC3)C2)cc1` (centres unmarked) is lower in “hERG current change (%, negative = inhibition) at 10uM” value: -6.63% for the first, -9.9% for the second.

First: CSc1cccc(NC(=S)N(CCCN2CCCC2)Cc2cccs2)c1
Second: CSc1cccc(NC(=S)N(CCCN2CCCC(C)C2)Cc2cccs2)c1 (centres unmarked)
The “hERG current change (%, negative = inhibition) at 10uM” value of the first is higher: -63.7% for the first, -75.6% for the second.

Going from `CSc1cccc(NC(=S)N(CCCN2CCCC2)Cc2cccn2Cc2ccc(Cl)cc2)c1` to `CSc1cccc(NC(=S)N(CCCN2CCC(C)CC2)Cc2cccs2)c1`, the “hERG current change (%, negative = inhibition) at 10uM” value falls from -28.1% to -72.9%.

Compared with `Cc1cccc(C)c1NC(=S)N(CCCN1CCN(C)CC1)Cc1cccs1`, `CN1CCN(Cc2c(C(=O)N3CCc4ccccc4C3)nc3ccc(Cl)cn23)CC1` is lower in “hERG current change (%, negative = inhibition) at 10uM” value: -47.8% for the first, -51.8% for the second.

Going from `Cc1ccc(/C=N/NC(=O)c2cc3c(ccc4ccccc43)o2)cc1[N+](=O)[O-]` to `O=C(CNC(=O)c1ccc([N+](=O)[O-])cc1)c1ccccc1`, the “hERG current change (%, negative = inhibition) at 10uM” value falls from 3.49% to -6.36%.

First: Cc1cc(C)n(C(=O)COc2c(C)cccc2C)n1
Second: COC(=O)c1cc2c(C)nn(-c3ccccc3)c2s1
The “hERG current change (%, negative = inhibition) at 10uM” value of the first is higher: 11% for the first, 2.91% for the second.

First: COc1cc(C(=O)N2CCN(C3CCC(C)CC3)CC2)cc(OC)c1OC.O=C(O)C(=O)O (centres unmarked)
Second: Cc1ccc(C(=O)N2CCCC(CCC(=O)N3CCN(c4ccccn4)CC3)C2)cc1C (centres unmarked)
The “hERG current change (%, negative = inhibition) at 10uM” value of the first is higher: 8.29% for the first, -34.9% for the second.

Compared with `CCCCN(C)Cc1c(C(=O)N2CCc3ccccc3C2)nc2ccc(Cl)cn12`, `CCN(C)Cc1c(C(=O)N2CCc3ccccc3C2)nc2ccc(Cl)cn12` is higher in “hERG current change (%, negative = inhibition) at 10uM” value: -50.1% for the first, -31.1% for the second.

First: CN(Cc1cnccn1)Cc1c(C(=O)N2CCc3ccccc3C2)nc2ccc(Cl)cn12
Second: CN(Cc1cccnc1)Cc1c(C(=O)N2CCc3ccccc3C2)nc2ccc(Cl)cn12
The “hERG current change (%, negative = inhibition) at 10uM” value of the first is lower: -23.4% for the first, -20.1% for the second.

First: Cc1cnc(CN(C)Cc2c(C(=O)N3CCc4ccccc4C3)nc3ccc(Cl)cn23)[nH]1
Second: CC(C)CN(C)Cc1c(C(=O)N2CCc3ccccc3C2)nc2ccc(Cl)cn12
The “hERG current change (%, negative = inhibition) at 10uM” value of the first is lower: -62.6% for the first, -53.2% for the second.

Going from `CCN(CC)Cc1c(C(=O)N2CCc3ccccc3C2)nc2ccc(Cl)cn12` to `CN(Cc1c(C(=O)N2CCc3ccccc3C2)nc2ccc(Cl)cn12)C(C1CC1)C1CC1`, the “hERG current change (%, negative = inhibition) at 10uM” value falls from -13.1% to -45.9%.

First: O=C(c1nc2ccc(Cl)cn2c1CN1CCCC1)N1CCc2ccccc2C1
Second: CC1CCN(Cc2c(C(=O)N3CCc4ccccc4C3)nc3ccc(Cl)cn23)CC1
The “hERG current change (%, negative = inhibition) at 10uM” value of the first is higher: -10.6% for the first, -31.7% for the second.

Going from `Cc1cnc(CN(C)Cc2c(C(=O)N3CCCCCCC3)nc3ccc(Cl)cn23)[nH]1` to `Cn1c(=O)c(=O)n(C)c2cc(N3CCCC3)c(NS(=O)(=O)c3ccc(Cl)cc3)cc21`, the “hERG current change (%, negative = inhibition) at 10uM” value falls from -29% to -44.3%.

Compared with `CC(=O)c1cccc(NC(=O)COC(=O)c2ccccn2)c1`, `COc1cccc(NC(=O)CSc2ccc3nnc(-c4ccccn4)n3n2)c1` is lower in “hERG current change (%, negative = inhibition) at 10uM” value: 5.33% for the first, -47.3% for the second.

Compared with `Cc1ccc(-c2nnc(-c3cc(C)on3)o2)cc1`, `Cc1cccc(CSc2nnc(-c3ccccn3)n2N)c1` is lower in “hERG current change (%, negative = inhibition) at 10uM” value: 19.6% for the first, 2.88% for the second.

Going from `COc1cc(N(C)C)c([N+](=O)[O-])cc1C(=O)NC(C)CNc1ccc([N+](=O)[O-])cc1Cl` (centres unmarked) to `COc1ccc(OC)c(S(=O)(=O)Nc2ccc3c(c2)n(C)c(=O)n3C)c1`, the “hERG current change (%, negative = inhibition) at 10uM” value rises from -2.36% to 1.61%.

Compared with `COC(=O)C1=CO[C@@H](C)[C@H]2CN3CC[C@]4(C(=O)Nc5ccccc54)[C@@H]3C[C@H]12`, `CCc1ccc(CN2CCCC(CCC(=O)N3CCN(c4ccccn4)CC3)C2)o1` (centres unmarked) is lower in “hERG current change (%, negative = inhibition) at 10uM” value: 15.5% for the first, -58.7% for the second.

Going from `Fc1ccccc1NC(=S)Nc1cccc2cnccc12` to `O=C(CSc1ccc2nnc(-c3ccccn3)n2n1)Nc1cccc(F)c1`, the “hERG current change (%, negative = inhibition) at 10uM” value falls from 46.8% to -40.6%.

First: Fc1cccc(Cl)c1CSc1ccc2nnc(-c3ccccn3)n2n1
Second: Fc1cccc(CSc2ccc3nnc(-c4ccccn4)n3n2)c1
The “hERG current change (%, negative = inhibition) at 10uM” value of the first is higher: -13.5% for the first, -77.9% for the second.

First: Cc1cccc(CSc2ccc3nnc(-c4ccccn4)n3n2)c1
Second: CCOC(=O)CC(=O)CSc1nc(-c2ccccc2)cc(-c2ccccc2)c1C#N
The “hERG current change (%, negative = inhibition) at 10uM” value of the first is lower: -75.7% for the first, 10.1% for the second.

Compared with `Cc1cn2nc(N)c3ccccc3c2n1`, `O=C(CN1C(=O)c2ccccc2S1(=O)=O)NCCSCc1c(F)cccc1Cl` is lower in “hERG current change (%, negative = inhibition) at 10uM” value: -9.19% for the first, -29.7% for the second.

First: CCOC(=O)c1cc(C(C)=O)c(=O)[nH]c1C
Second: COc1ccc(OC)c(NS(=O)(=O)c2cc(OC)ccc2OC)c1
The “hERG current change (%, negative = inhibition) at 10uM” value of the first is higher: 12% for the first, -2.14% for the second.

Going from `Cc1cccc(C(=O)N2CCCC(CCC(=O)N3CCN(c4ccccn4)CC3)C2)c1` (centres unmarked) to `CCc1cc(C(=O)N2CCCC(CCC(=O)N3CCN(c4ccccn4)CC3)C2)no1` (centres unmarked), the “hERG current change (%, negative = inhibition) at 10uM” value rises from -74.5% to -17.4%.

Compared with `O=C(CCC1CCCN(c2ncccn2)C1)N1CCN(c2ccccn2)CC1` (centres unmarked), `CCc1ccc(S(=O)(=O)Nc2cc3c(cc2N2CCCCC2)n(C)c(=O)c(=O)n3C)cc1` is lower in “hERG current change (%, negative = inhibition) at 10uM” value: -23% for the first, -85.6% for the second.

Compared with `Cn1c(=O)c(=O)n(C)c2cc(N3CCOCC3)c(NS(=O)(=O)c3ccc(Br)cc3)cc21`, `Cc1ccc(S(=O)(=O)Nc2cc3c(cc2N2CCOCC2)n(C)c(=O)c(=O)n3C)cc1` is higher in “hERG current change (%, negative = inhibition) at 10uM” value: -27% for the first, -9.6% for the second.

Compared with `Cn1c(=O)c(=O)n(C)c2cc(N3CCCCC3)c(NS(=O)(=O)c3ccc(Br)cc3)cc21`, `Cn1c(=O)c(=O)n(C)c2cc(N3CCCC3)c(NS(=O)(=O)c3ccc(F)cc3)cc21` is higher in “hERG current change (%, negative = inhibition) at 10uM” value: -65.1% for the first, -16.2% for the second.

Compared with `Cn1c(=O)c(=O)n(C)c2cc(N3CCCCC3)c(NS(=O)(=O)c3ccc([N+](=O)[O-])cc3)cc21`, `Cn1c(=O)c(=O)n(C)c2cc(N3CCOCC3)c(NS(=O)(=O)c3ccc([N+](=O)[O-])cc3)cc21` is higher in “hERG current change (%, negative = inhibition) at 10uM” value: -50.6% for the first, 2.58% for the second.

Going from `COc1ccc(OC)c(S(=O)(=O)Nc2cc3c(cc2N2CCCC2)n(C)c(=O)c(=O)n3C)c1` to `CCc1ccc(S(=O)(=O)Nc2cc3c(cc2N2CCOCC2)n(C)c(=O)c(=O)n3C)cc1`, the “hERG current change (%, negative = inhibition) at 10uM” value rises from -50.7% to -32.1%.
